Records with an inconclusive call do not appear. The source made the active and inactive calls. Calls follow the shape of the dose curve; as a rule, active = well fitted inhibition curve with a large enough effect; inconclusive = small, poorly fitted or top-dose-only effect; inactive = flat fitted curve, though single readings scatter.
% is scaled to controls: 0 for no effect and ±100 for the full control effect; potency is read from the fitted curve at half-maximal effect.

The nature of this test: qHTS to identify inhibitors of the type 1 interferon - major histocompatibility complex class I in skeletal muscle: primary screen against the NCATS Pharmaceutical Collection (AID 1347407).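 Also: luminescence of HiBiT knocked into endogenous HLA-B as interferon-induced MHC class I level.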 Particulars: human skeletal muscle cells, IFN-b-induced MHC-I HiBiT luminescence, 24 h; series mostly up to 45.9 µM; activity change, negative = inhibition: at the top concentration. An outline of the steps:
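Cells were seeded with 4 ng/ml IFN-beta, incubated 1 h, then dosed with compounds over eight 1:5 steps up to 46 uM final. After 24 h at 37 C, HiBiT lytic reagent was added and luminescence read after 10 min lysis in the dark.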
As to `COc1cc2c(cc1OC)C(C(C(=O)N(CCc1ccc(OC)c(OC)c1OC)CCc1ccc(OC)c(OC)c1OC)c1ccccc1)=NCC2` (stereo not given), the “activity change, negative = inhibition” value is -15.2% (inactive).
Same read-out and setting: to `COCc1c(C(C)C)nc(C(C)C)c(/C=C/[C@@H](O)C[C@@H](O)CC(=O)O)c1-c1ccc(F)cc1` belongs -29.2% (inactive); to `CCN1CCCC1=O`, 0.368% (inactive).
Same read-out and setting: to `CCOC(=O)OC(C)OC1=C(C(=O)Nc2ccccn2)N(C)S(=O)(=O)c2ccccc21` (stereo not given) belongs 5.65% (inactive); to `Cc1cc(=O)n(-c2ccccc2)n1C`, -0.954% (inactive); to `Nc1ccc(C(=O)O)cc1`, -3.24% (inactive).
Still for that read-out and setting: to `COc1cc2c(cc1OC)[C@@H]1CC(=O)[C@@H](CC(C)C)CN1CC2` belongs -10.5% (inactive).
As to `CN(C/C=C/c1ccccc1)Cc1cccc2ccccc12`, the “activity change, negative = inhibition” value was -15.8% (inactive).
Take `CC(=O)Oc1ccc(C(=C2CCCCC2)c2ccc(OC(C)=O)cc2)cc1`: the “activity change, negative = inhibition” value is 19.5% (inactive).
`CC(C)COC(=O)c1ccc(N)cc1`: the “activity change, negative = inhibition” value is -1.24% (inactive).
Still for that read-out and setting: to `CC(C)N=C(N)/N=C(\N)Nc1ccc(Cl)cc1` belongs -8.45% (inactive); to `CCN1CCC[C@H]1CNC(=O)c1c(OC)ccc(Br)c1OC`, -1.75% (inactive); to `Cc1ncc(CSSCc2cnc(C)c(O)c2CO)c(CO)c1O`, 3.32% (inactive).
Still for that read-out and setting: to `Cc1cccn2c(=O)c(-c3nnn[nH]3)cnc12` belongs -7.33% [at 19 µM] (inactive); to `OCc1ccccc1O`, 5.41% (inactive).
The same measure, in the same setting: to `CCOC(=O)[C@H](CCc1ccccc1)N[C@@H](C)C(=O)N1Cc2ccccc2C[C@H]1C(=O)O` belongs 14.9% (inactive); to `O=c1[nH]c(=O)n([C@H]2CCCO2)cc1F`, -0.448% (inactive).
Consider `C#C[C@]1(O)CC[C@H]2[C@@H]3CCc4cc(OC5CCCC5)ccc4[C@H]3CC[C@@]21C`, for which the “activity change, negative = inhibition” value was -11.9% (inactive).
For the compound `CN=C(NC#N)NCCSCc1csc(N=C(N)N)n1`, the “activity change, negative = inhibition” value is -19.5% (inactive).
Same read-out and setting: to `O=C(O)CNC(=O)c1ccccc1` belongs 3.48% (inactive).
Same read-out and setting: to `C=C1C(=C/C=C2\CCC[C@]3(C)[C@@H]([C@H](C)/C=C/[C@@H](O)C4CC4)CC[C@@H]23)C[C@@H](O)C[C@@H]1O` belongs -18.3% (inactive).
As for `CC(=O)CC(c1ccc([N+](=O)[O-])cc1)c1c(O)c2ccccc2oc1=O` (stereo not given), the Potency was 1.49 µM (active).
For `Oc1cc(O)c2c(c1)O[C@H](c1ccc(O)c(O)c1)[C@H](O)C2`, the “activity change, negative = inhibition” value was -9.11% (inactive).
As for `CCCCOc1ccc(C(=O)CCN2CCCCC2)cc1`, the “activity change, negative = inhibition” value is -17.3% (inactive).
Same read-out and setting: the result for `C=C1C[C@H]2[C@@H]3C=C(C)C4=CC(=O)CC[C@]4(C)[C@H]3CC[C@]2(C)[C@@]1(OC(C)=O)C(C)=O` reads -33.8% (inactive); that for `COc1cc2c(cc1OC)C(=O)C(CC1CCN(Cc3ccccc3)CC1)C2` (stereo not given), -2.16% (inactive); that for `CC1(C)O[C@@H]2C[C@H]3[C@@H]4CCC5=CC(=O)CC[C@]5(C)[C@@]4(F)[C@@H](O)C[C@]3(C)[C@]2(C(=O)CCl)O1`, -18.9% (inactive).
As to `O=C(Nc1ccc(Cl)c(Cl)c1)C1CC1`, the “activity change, negative = inhibition” value is -22.1% (inactive).
On to `CCC(=O)c1c(O)cc(O)cc1O`, for which the “activity change, negative = inhibition” value is -2.87% (inactive).
Still for that read-out and setting: the result for `O=C1c2ccccc2C(=O)C1c1ccccc1` reads 17.5% (inactive); that for `O=C(N/N=C/c1ccccc1O)c1ccncc1`, -29.2% (inactive).
The same measure, in the same setting: to `CC(O)(P(=O)(O)O)P(=O)(O)O` belongs 1.69% (inactive); to `N[C@@H](CCC(=O)N[C@@H](CS)C(=O)NCC(=O)O)C(=O)O`, -0.259% [at 19 µM] (inactive).
As for `COc1cc(C=C2CCC/C(=C\c3ccc(O)c(OC)c3)C2=O)ccc1O`, the Potency is 14.9 µM (active).
For `C/C=C(/C(=C/C)c1ccc(O)cc1)c1ccc(O)cc1`, the “activity change, negative = inhibition” value was -16.9% (inactive).
